From PubChem BioAssay
Hits are enriched below; roughly 12% of the tested compounds scored in any of these assays.
PLK1 PBD inh: blocks phosphopeptide binding to human PLK1 polo-box domain | P53350 | Plk1 PBD binding of FITC phosphopeptide, fluorescence polarization | Potency, µM, without a hit: max response, negative = inhibition, usual class: inhibitors | actives 2.8% (n = 360,000); further: series mostly up to about 57 µM; on the % scale 0 is the no-effect control and ±100 the full control effect; nearly all actives have a fitted effect of over 65% in size
HP1b chromo inh: HP1-beta chromodomain-methylated histone interaction inhibition | actives 0.56% (n = 390,000) | AlphaScreen HP1-beta / biotin-H3K9me3 peptide binding | Potency, µM (top dose mostly 114 µM), for inactives: at the top dose activity change, negative = inhibition, most hits filed as inhibitors | P83916; further: nearly all actives have a fitted effect of over 70% in size
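AlphaScreen: HP1-beta (50 nM) preformed 30 min with biotin-H3(1-18)K9me3 peptide (50 nM) in PBS pH 7.4, 0.01% Tween-20. Compound added for 30 min at RT, then streptavidin donor/nickel chelate acceptor beads (10 ug/mL) for 30 min.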
G9a inh: inhibitors of human histone lysine methyltransferase G9a. Q96KQ7. G9a H3K9 monomethylation, AlphaScreen, 2 h. Potency, µM (highest dose often 102 µM), for inactives: at the highest dose activity, negative = inhibition, most hits filed as inhibitors. actives 8.8% (n = 350,000); further: on the % scale 0 is the no-effect control and ±100 the full control effect; nearly all actives have a fitted effect of over 75% in size
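Step 1: enzyme (final 20 nM) with compound, 15 min RT. Step 2: substrate peptide 500 nM and SAM 20 uM, 2 h RT. Step 3: anti-H3K9me1 antibody and AlphaScreen beads, 10 min, then plate read.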
BAZ2B inh: inhibitors of human BAZ2B bromodomain; Q9UIF8; AlphaScreen BAZ2B-H3K14Ac peptide displacement; Potency, µM (titrated, usually from 114 µM), without a hit: at the highest dose activity change, negative = inhibition, hits mostly inhibitors; actives 4.4% (n = 360,000); further: on the % scale 0 is the no-effect control and ±100 the full control effect; nearly all actives have a fitted effect of over 60% in size
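AlphaScreen luminescence quantifies BAZ2B engagement of H3K14Ac peptide; the protein and biotinylated peptide are both at 50 nM final, buffer PBS pH 7.4 with 0.01% Tween-20, all steps at room temperature.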
Sfp inh: blocks B. subtilis Sfp PPTase activity; Q9F4F7; Biochemical Sfp PPTase activity, qHTS; Potency, µM, inactives show largest response in the series, negative = inhibition, hits mostly inhibitors; actives 3.5% (n = 310,000);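 further: the enzyme is Sfp with the accession as filed and its product quenches rhodamine fluorescence; 0% = enzyme reaction without inhibitor and -100% = no enzyme wells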
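Step 1, compound plus 15 nM Sfp-PPTase, 15 min, room temperature. Step 2, add rhodamine-CoA (5 uM) and BHQ-2-YbbR (12.5 uM). Step 3, read 525/598 nm fluorescence at 0 and 30 min.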
JMJD2A Tudor inh: blocks the human JMJD2A Tudor domain | AlphaScreen JMJD2A-Tudor / H3K4me3 peptide binding | actives 4.4% (n = 390,000) | Potency, µM (series often up to 114 µM), for the others: top-dose activity change, negative = inhibition, actives largely listed as inhibitors | AID 504339 | O75164; further: on the % scale 0 is the no-effect control and ±100 the full control effect; nearly all actives have a fitted effect of over 50% in size
* hit, by the source's call; u = inconclusive; x = no result given; ! = a repeat was not active; [ ] = another dose, or the depositor's remark. The call rests on the fitted dose curve; in most records, active means well fitted curve in the direction sought with a large enough effect; inconclusive means small, poorly fitted or top-dose-only effect, or another doubt; inactive means no such curve, though single readings can be large; an effect the other way counts as inactive or inconclusive. Potency means the concentration at half of the fitted maximal effect.

SMILES	PLK1 PBD inh	HP1b chromo inh	G9a inh	BAZ2B inh	Sfp inh	JMJD2A Tudor inh
N#Cc1cc2c([nH]c1=S)CCCCCC2	26.7µM*	u	u	-3.8%	10µM*	3.16µM*
CCOC(=O)C1=CC[C@@H](c2ccccc2)N(S(=O)(=O)c2ccc(C)cc2)[C@@H]1C#N	15µM*	x	x	x	x	x
O=C(c1ccccc1)N1CCCC(c2nc3c(nnn3Cc3ccc(F)cc3F)c(=O)[nH]2)C1 (stereo not given)	x	38.9%	5.4%[59 µM]	-4.0%	x	-9.7%
COc1ccc2c(CNC3CCCCCC3)c(C(=O)O)n(Cc3ccccc3F)c2c1	x	-0.6%	-38.5%[59 µM]	-21.7%	x	-15.0%
COc1ccc(CCNC(=O)Cn2nc(C)n3c(cc4cc(F)ccc43)c2=O)cc1OC	x	61.4%	35.2%[59 µM]	10.0%	x	-3.6%
N#C/C(=N\Nc1ccc(S(=O)(=O)N2CCCCCC2)cc1)C(N)=S	15µM*	u	2µM*	-38.1%	u	u
S=c1[nH]ncc2ccccc12	-9.1%	24.8%	44.7µM*	7.0%	-17.8%	50.1µM*
COc1ccc(N2CCN(C(=O)c3ccc(NS(=O)(=O)c4ccc(F)c(F)c4)cc3)CC2)cc1	1.4%	3.1%	56.2µM*	50.1µM*	3.1%	89.1µM*
COc1ccc(S(=O)(=O)N2CCOCC2)cc1NC(=O)Cc1sc(C)nc1-c1ccc(F)cc1	-3.2%	7.2%	50.1µM*	3.7%	x	-22.1%
O=C(CSc1n[nH]c(-c2ccncc2)n1)Nc1ccccc1C(F)(F)F	-17.8%	3.8%	25.1µM*	4.8%	-14.2%	-34.5%
CCCCCn1c(=O)[nH]c2cc(C(=O)NCc3ccccn3)ccc2c1=O	-14.4%	11.2%	39.8µM*	79.4µM*	-4.9%	u
CN(CCOc1ccc(F)cc1)Cc1ccccc1	-7.7%	u	10µM*	50.1µM*	-12.3%	0.794µM*
O=C(CCNC(=O)c1ccc(Br)cc1)Nc1cccc(S(=O)(=O)N2CCCC2)c1	-1.3%	1.6%	44.7µM*	-0.8%	x	-20.7%
COc1ccc(Nc2nc(-c3ccccc3)c3cc(Br)ccc3n2)cc1	x	10.8%	12.6µM*	u	x	u
Cc1cc(C2C(C#N)=C(N)Oc3n[nH]c(C)c32)c(C)s1 (stereo not given)	-21.8%	16.7%	-12.6%[0.501 µM]	u	-18.1%	-12.4%
CCN(CC)c1ccc(/C=C/c2ccc3ccc(OC)cc3[n+]2CC)cc1	-6.1%	u	25.1µM*	39.8µM*	-21.1%	12.6µM*
C=CCN(c1ccc(C(=O)Nc2ccc(NC(C)=O)cc2)cc1)S(C)(=O)=O	21.2µM*	-6.9%	-25.0%	6.9%	13.8%	14.1µM*
Cc1cc(C)nc(SCC(=O)NC2=NC(=O)C(C)S2)n1 (stereo not given)	u	-5.0%	17.8µM*	10.8%	22.4µM*	u
Cc1ccc2cc(C)c3nnc(SCc4ccc(C(=O)O)cc4)n3c2c1C	u	26.7%	x	u	-6.8%	39.8µM*
COCCC(=O)N1CCC(Oc2ccc(C(=O)N3CCC(N(C)C)C3)cc2)CC1 (stereo not given)	-1.0%	21.6%	3.0%	-2.3%[57.1 µM]	9.0%	13.4%
COC(=O)c1c(-c2ccc(Cl)cc2)noc1N1CCN(c2cc(C)ccc2C)CC1	x	16.6%[57 µM]	10.1%[59 µM]	-7.2%	x	-6.8%
CSc1ccc(N=Nc2c(C)[nH]n(C)c2=O)cc1	-6.6%	44.7µM*	11.2µM*	17.8µM*	-4.0%	25.1µM*
CSc1ccc(/C=N/N2CCN(Cc3ccc(C)cc3C)CC2)cc1	2.1%	-22.4%	u	44.7µM*	-3.9%	56.2µM*
CC(/C=N/n1c(-c2ccc(Cl)cc2)n[nH]c1=S)=C\c1ccco1	-29.5%	4.7%	10µM*	1.8%	-29.2%	u
Cc1cc2nnc(SCC(=O)Nc3ccc(F)c(Cl)c3)n2c2ccccc12	x	14.3%	3.8%[59 µM]	1.0%	x	-4.2%
SMILES	PLK1 PBD inh	HP1b chromo inh	G9a inh	BAZ2B inh	Sfp inh	JMJD2A Tudor inh
CCOC(=O)c1cccc(NS(=O)(=O)c2cc(Br)cc3c2N(C(=O)C2CC2)CC3)c1	x	55.6%	6.3%[59 µM]	-15.5%	x	-13.0%
CCN(Cc1ccc2c(c1)OCCO2)C(=O)CN1C(=O)NC2(CCCCC2)C1=O	1.7%	11.4%	-23.2%[59 µM]	-3.4%	x	-5.3%
c1ccc(-c2ncc3ccccn23)cc1	-7.6%	-4.4%	79.4µM*	-36.7%	15.8µM*	-28.5%
O=C(O)COc1ccc(/C=C2\SC(=Nc3ccccc3)N(c3ccccc3)C2=O)cc1	-4.4%	13.8%	-29.7%	-19.1%	5.3%	-25.9%
Cc1ccc(NCc2ccccc2O)cc1	2.7%	-4.3%	-5.6%[2.33 µM]	u	-4.3%	u
OC1c2ccccc2N=C2CCCN21 (stereo not given)	x	x	x	x	19.6%	x
NS(=O)(=O)c1cc2c(cc1Cl)NC(CSCc1ccccc1)=NS2(=O)=O	-2.1%	15.0%	-125.6%[59 µM]	89.1µM*	u	0.0%
NS(=O)(=O)c1ccc(CCNC(=O)c2ccc3nc(Cc4ccccc4)oc3c2)cc1	x	21.3%[57 µM]	-2.9%[59 µM]	1.4%	x	-5.8%
CCOC(=O)CN1CC23C=CC(O2)C(C(=O)NCc2ccc(F)cc2)C3C1=O (stereo not given)	-8.4%	57.4%	22.4µM*	-2.0%	17.0%	0.0%
CC12CCC(C(=O)N(CSC(=S)N/N=C\c3ccccc3Cl)C1=O)C2(C)C (stereo not given)	-21.6%	5.1%	3.8%[59 µM]	-35.5%	-3.9%	u
Cc1noc(C)c1COC(=O)CCCNC(=O)c1ccc(Cl)cc1	-7.2%	30.9%	-11.7%	-11.6%	7.5%	-18.4%
COc1ccc(-c2csc(N(CCCN(C)C)C(=O)c3ccc(Br)cc3)n2)cc1	3.8%	-13.9%	9.0%[0.501 µM]	44.7µM*	35.5µM*	-30.6%
C[C@]12CCC(=O)C=C1[C@@H]1C[C@H]1[C@H]1[C@@H]3[C@@H]4C[C@H]4[C@@]4(CCC(=O)O4)[C@@]3(C)CC[C@@H]12	x	x	-0.8%[59 µM]	x	12.5%	x
CCCCNc1cc(C)nc(NCc2ccccc2)n1	-11.3%	-4.1%	-17.2%	-23.9%	-15.0%	u
CC(OC(=O)c1ccc2c(c1)OCO2)C(=O)NC1CCCCC1 (stereo not given)	6.0%	x	x	x	x	x
CCc1ccc(N2CC(C)Cn3c2nc2c3c(=O)[nH]c(=O)n2C)cc1 (stereo not given)	u	9.5%[57 µM]	9.7%[0.501 µM]	-15.4%	-2.7%	-27.7%
O=C(c1cc(-c2ccccc2O)on1)N1CCCCC1	x	46.6%	1.6%[59 µM]	-1.1%	x	-1.7%
CN(C)CCCNC(=O)/C(=C/c1ccc(-c2ccc([N+](=O)[O-])cc2)o1)NC(=O)c1ccccc1	-9.7%	34.2%	-3.8%	-3.8%	11.5%	4.8%
CCC(C)NS(=O)(=O)c1cc2c3c(c1)CCC(=O)N3CCC2 (stereo not given)	-11.1%	35.4%	-7.5%	-0.4%	8.9%	10.5%
c1ccc(CNc2nc(-c3cccnc3)nc3ccccc23)cc1	-7.9%	29.0%	-2.5%	-4.2%	-8.0%	-16.1%
